From PubChem BioAssay AID1851 (National Center for Advancing Translational Sciences (NCATS), 2009)
Values joined by “and” are separate entries in the source; they are usually repeats but may differ in a detail not shown here. Equal entries are not always repeated. Hit rate of the full screen: of about 16,000 compounds, about 2,600 (16%) were called active. About 20% were inconclusive and are not listed. The list is a sample of the results. Unmarked numbers belong to inactive results. The call rests on the fitted dose curve; in most records, active means well fitted curve in the direction sought with a large enough effect; inconclusive means small, poorly fitted or top-dose-only effect, or effect the other way; inactive means no such curve, though single readings can be large or run the other way.
On the % scale 0 is the no-effect control and ±100 the full control effect.

What follows are molecules tested against Cytochrome P450 2D6 (Homo sapiens) (UniProt P10635) (assay: Cytochrome panel assay with activity outcomes). Conditions: recombinant CYP, pro-luciferin dealkylation, luminescence, p450-cyp2d6; series mostly up to 57.1 µM.
Chain of Cytochrome P450 2D6 (Homo sapiens) (P10635 whole entry, looked up): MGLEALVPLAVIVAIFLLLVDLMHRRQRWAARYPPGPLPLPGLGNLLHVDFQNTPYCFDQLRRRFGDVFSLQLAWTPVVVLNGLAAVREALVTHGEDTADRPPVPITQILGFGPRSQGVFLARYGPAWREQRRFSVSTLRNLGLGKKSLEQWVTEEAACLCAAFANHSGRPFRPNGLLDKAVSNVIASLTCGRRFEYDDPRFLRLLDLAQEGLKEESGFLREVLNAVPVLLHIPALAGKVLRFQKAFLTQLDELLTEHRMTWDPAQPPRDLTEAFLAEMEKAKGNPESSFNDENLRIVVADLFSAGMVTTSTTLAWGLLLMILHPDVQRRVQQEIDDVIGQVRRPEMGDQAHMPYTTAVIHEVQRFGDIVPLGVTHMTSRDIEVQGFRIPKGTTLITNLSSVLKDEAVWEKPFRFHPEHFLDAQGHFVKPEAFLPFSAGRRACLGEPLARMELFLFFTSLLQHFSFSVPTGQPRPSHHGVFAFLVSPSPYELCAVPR
For `CC(C)OP(=O)(OC(C)C)C(NC(=O)c1ccc(Br)cc1)c1ccccc1` (stereo not drawn), the AC50 was “inactive”. For `CCc1cccc2c(C=C(C#N)C#N)cn(CC(=O)N3CCCC3)c12`, the AC50 was “inactive”. In the case of `CC(C)=NOCc1cccc(-c2cc(-c3ccccc3)no2)c1`, the activity, negative = inhibition is reported as -6.68% [at 11.4 µM]. With `O=C1C=C(Nc2nc(C(=O)O)cc(=O)[nH]2)c2ccccc2C1=O` the activity, negative = inhibition was -6.72% [at 11.4 µM]. In the case of `CN(C)CCOC(=O)[C@@H](c1ccccc1)C1(O)CCCC1`, the AC50 is reported as “inactive”. With `CC(C)Oc1ccc2c(=O)c3cc(C(=O)O)ccc3oc2c1` the AC50 was “inactive”. `CC1Cc2ccccc2N1C(=O)CSc1nnnn1C(C)C` (stereo not drawn) was tested, and the AC50 was “inactive”. For `O=C1c2ccccc2C(=O)N1CC1CCCO1` (stereo not drawn), the AC50 was “inactive”. With `CCOC(=O)CCCNC(=O)CCCNC(=O)C(c1ccccc1)c1ccccc1` the AC50 was 0.891 µM (active). With `CC(=O)c1c(O)cc(=O)n(-c2ccccc2)c1-c1cccc2ccccc12` the AC50 was “inactive”. Molecule `CCc1cc2c(nc1CC)CCN(CC/C(C)=N/OCC[C@@H]1C=C[C@H](OC(C)=O)[C@H](COC(C)=O)O1)C2` has an activity, negative = inhibition of -5.93% [at 11.4 µM]. With `Cc1ccc(-c2cc(C(F)F)n3ncc(C(=O)Nc4c(C)nn(Cc5c(Cl)cccc5Cl)c4C)c3n2)cc1` the AC50 was “inactive”. In the case of `COC(=O)[C@@]1(Cc2ccc(OC)cc2)[C@H]2c3cc(C(=O)N4CCCC4)n(Cc4ccc(Cl)c(C(F)(F)F)c4)c3C[C@H]2CN1C(=O)c1ccccc1`, the AC50 is reported as “inactive”. In the case of `CCOc1ccc(N(CCC#N)S(=O)(=O)c2ccc(OC)cc2)cc1`, the AC50 is reported as “inactive”. With `CCCn1nc2cc(C(=O)NCc3ccccc3OC)ccc2c1OCC` the AC50 was “inactive”. Work on `Cc1ccc2nc(-c3ccc(NC(=O)c4ccc(N)cc4)c(S(=O)(=O)O)c3)sc2c1` yielded an activity, negative = inhibition of 10.5% [at 11.4 µM]. `Cc1nc2cnc(Oc3ccccc3)nc2n(CCc2ccccc2)c1=O` was tested, and the AC50 was “inactive”. `O=C(c1cc2sccc2n1Cc1ccccc1)N1CCN(c2nc3ccccc3s2)CC1` was tested, and the AC50 was “inactive”. In the case of `COc1ccc(CCNC(=O)CCCCCN2C(=O)c3ccccc3C2=O)cc1`, the AC50 is reported as 5.01 µM (active). `COc1ccc(NC(=O)c2cccs2)c([N+](=O)[O-])c1` was tested, and the AC50 was “inactive”. In the case of `CC(=O)c1cccc(NC(=O)c2csc(-n3nc(C)cc3C(F)(F)F)n2)c1`, the AC50 is reported as “inactive”. For `Cc1cc(C(=O)N/N=C/c2cccc(OC(=O)c3ccco3)c2)n[nH]1`, the AC50 was 17.8 µM (active). With `O=C(Oc1ccccc1N1C(=O)C2CCCCC2C1=O)c1ccccc1` (stereo not drawn) the AC50 was “inactive”. With `O=c1cc(-c2ccccc2)[nH]c2nc(Cl)ccc12` the AC50 was “inactive”. For `O=C(NCc1ccco1)c1nc2c(nnn2Cc2cccc(Cl)c2)c(=O)[nH]1`, the AC50 was “inactive”. Molecule `O=C(O)c1c(-c2c3ccc(=O)cc-3oc3cc(O)ccc23)cc2ccccc2c1-c1ccccc1` has an activity, negative = inhibition of 6.33% [at 11.4 µM]. In the case of `COc1ccc(NC(=O)Cn2cccc2)c(OC)c1`, the AC50 is reported as “inactive”. With `Cc1ccc(C(=O)CN(C(=O)c2ccc(Cl)cc2)N2C(=O)c3ccccc3C2=O)cc1` the AC50 was “inactive”. In the case of `CCOC(=O)c1nnn(-c2nc(OC)nc(N3CCCCC3)n2)c1-c1ccccc1`, the AC50 is reported as 17.8 µM (active). With `Cc1cc(C)n(-c2nc(Nc3ccccc3C)nc(-n3nc(C)cc3C)n2)n1` the AC50 was “inactive”. For `COc1cccc(-c2csc(N3CCN(CC(=O)NNC(=O)c4ccc(Cl)cc4)CC3)n2)c1`, the AC50 was “inactive”. For `O=C(CCCN1CC=C(n2c(=O)[nH]c3ccccc32)CC1)c1ccc(F)cc1`, the AC50 was 3.16 µM (active). In the case of `CCCNC(=O)OC[C@@H]1O[C@H](CCO/N=C(\C)CCN2CCc3nc(CC)c(CC)cc3C2)C=C[C@@H]1Oc1ccc(OC)cc1`, the activity, negative = inhibition is reported as -13.6% [at 11.4 µM]. In the case of `O=C(O)Cc1cc(I)c(Oc2ccc(O)c(I)c2)c(I)c1`, the AC50 is reported as “inactive”. With `Cc1ccc(C(=O)N2CCN(c3cc(=O)[nH]nc3-c3ccccc3)CC2)cc1` the AC50 was “inactive”. `COc1ccc(NC(=O)N2CCCC2C(=O)Nc2ccccc2)cc1` (stereo not drawn) was tested, and the AC50 was “inactive”. For `Cn1c(=O)c(-c2ccccc2)nc2cnc(N3CCOCC3)nc21`, the AC50 was “inactive”. With `CCN(CC)CCC[C@H](C)Nc1c2ccc(Cl)cc2nc2ccc(OC)cc12` the AC50 was 200 nM (active) and 126 nM (active). `CN=c1nc(-c2ccccc2)n(-c2ccccc2)s1` was tested, and the AC50 was 31.6 µM (active). With `Cc1cc(N)ccc1NC(=O)c1ccccc1` the AC50 was “inactive”. `O=C(CSCc1ccccc1)Nc1cccc(C(=O)Nc2ccccc2C(=O)O)c1` was tested, and the AC50 was “inactive”. With `COc1cc2nc(SCc3ccc(Cl)cc3Cl)n(Cc3cccs3)c(=N)c2cc1OC` the AC50 was 2.24 µM (active). Work on `CCOC(=O)N/N=C1/C[C@@H](O)[C@@H](O)[C@@H]2[C@@H]3C(=O)N(Cc4ccc5c(c4)OCO5)C(=O)[C@H]3CC[C@H]12` yielded an activity, negative = inhibition of -9.22% [at 11.4 µM]. For `C[C@@H](CN1CCC(Cc2ccccc2)CC1)[C@H](O)c1ccc(O)cc1`, the AC50 was 1 µM (active). `CN(C)CC(C)(C)CN1c2ccccc2Sc2ccccc21` was tested, and the AC50 was 0.2 µM (active). In the case of `Cc1ccc2[nH]c3nc(CCCn4ccnc4-c4ccccc4)nnc3c2c1`, the activity, negative = inhibition is reported as -15.6% [at 11.4 µM]. With `O=C1c2cccc([N+](=O)[O-])c2C(=O)N1c1ncn[nH]1` the activity, negative = inhibition was 10.8% [at 11.4 µM]. With `C=C(C)C1Cc2nc(N)nc(C)c2C1` (stereo not drawn) the AC50 was “inactive”. With `CCC1=NN(C(=O)CCc2ccccc2)C(O)(C(F)(F)F)C1` (stereo not drawn) the AC50 was “inactive”. For `CC[C@H](CO)NCCN[C@@H](CC)CO`, the AC50 was “inactive”. Work on `C[C@@](N)(Cc1c[nH]c2ccccc12)C(=O)O` yielded an activity, negative = inhibition of 5.35% [at 11.4 µM]. `CCN(CC)C(=O)Cn1cc(/C=C(\C#N)C(=O)N2CCN(c3ccccc3)CC2)c2ccccc21` was tested, and the AC50 was “inactive”. With `C/C(=C(/CCO)SSC[C@@H]1CCCO1)N(C=O)Cc1cnc(C)nc1N` the AC50 was “inactive”. With `OC(COCc1ccccc1)Cn1cnc2ccccc21` (stereo not drawn) the AC50 was 14.1 µM (active). For `CC(C)NC(=O)CC(=O)N/N=C/c1ccc(F)cc1`, the AC50 was “inactive”. With `CCO[P@]1(=O)OC[C@@H]2O[C@H](n3cnc4c(N)ncnc43)[C@H](O)[C@@H]2O1` the activity, negative = inhibition was 4.83% [at 11.4 µM]. In the case of `CC(=O)NCCNc1ncnc2ccc(-c3ccoc3)cc12`, the AC50 is reported as “inactive”. For `N#CC(C#N)=NNc1ccc2cn[nH]c2c1`, the activity, negative = inhibition was -16.6% [at 11.4 µM]. `C[C@H](N)CCCC(C)(C)O` gave an activity, negative = inhibition of 2.07% [at 25.6 µM]. `COc1cnc(-c2ccccc2)nc1Oc1cccc(C)c1` was tested, and the AC50 was “inactive”. For `COc1ccc(COC(=O)N/N=C(\C)CC(=O)Nc2c(C)cc(C)cc2C)cc1`, the AC50 was “inactive”. For `COc1cccc(-c2cc(NCCc3c[nH]c4ccc(OC)cc34)ncn2)c1`, the AC50 was 15.8 µM (active). For `Cc1ccccc1C(=O)NC(=S)NCC(=O)c1ccccc1`, the AC50 was “inactive”.
